Screening data from PubChem BioAssay.
Sampled rows, rich in hits. Any-hit rate of the full collection: about 10%.
Luc counter: Counterscreen for Luciferase (Kinase-Glo TM) Inhibition. Luciferin 4-monooxygenase (Photuris pensylvanica), Q27757. Kinase-Glo luciferase, ATP luminescence, 8 min. Potency, µM (series often up to 38.3 µM), most hits filed as inhibitors. 0.28% of 200,000 active. AID 1379, 2008; active means well fitted inhibition curve with a large enough effect; inconclusive means small, poorly fitted or top-dose-only effect; further: nearly all actives have a fitted effect of over 60% in size
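Kinase-Glo luciferase light output from ATP and luciferin was measured with 10 uM ATP, within the enzyme's linear range. Buffer: 50 mM imidazole pH 7.2, 50 mM KCl, 7 mM MgCl2, 0.01% Tween 20, 0.05% BSA; luminescence read after 8 min at ambient temperature.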
HPGD inh: qHTS Assay for Inhibitors of HPGD (15-Hydroxyprostaglandin Dehydrogenase); 15-hydroxyprostaglandin dehydrogenase [NAD(+)] (Homo sapiens), P15428; purified HPGD, NADH fluorescence kinetic, PGE2 substrate; Potency, µM, hits mostly inhibitors; 4.3% of 150,000 active; AID 894, 2007
Target sequence (P15428 whole entry, looked up): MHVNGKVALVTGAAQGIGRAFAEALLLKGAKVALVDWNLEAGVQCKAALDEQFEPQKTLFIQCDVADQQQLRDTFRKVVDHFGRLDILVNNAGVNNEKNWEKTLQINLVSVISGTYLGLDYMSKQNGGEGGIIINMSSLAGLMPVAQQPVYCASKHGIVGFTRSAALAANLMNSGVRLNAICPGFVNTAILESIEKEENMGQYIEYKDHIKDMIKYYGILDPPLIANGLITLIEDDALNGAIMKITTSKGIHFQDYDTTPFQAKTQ
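20 nM HPGD preincubated 15 min at room temperature with compound in 50 mM Tris-HCl pH 8, 0.01% Tween 20. Started with 1 mM NAD+ and 30 uM prostaglandin E2; NADH fluorescence (360/450 nm) read 5 times over 30-s intervals, last minus first.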
PNC inhibitor: High Content Assay for Compounds that inhibit the Assembly of the Perinucleolar Compartment; PC3M PTB-GFP, PNC prevalence imaging, 16 h; active compounds read low; activity change (PNC), negative = inhibition, % at 10 µM; 3.1% of 140,000 active; AID 2417, 2010;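 active means readout at or below -70, meaning at least 70% loss of cells showing the perinucleolar compartment, a nuclear body marking cancer cells; inconclusive means readout between -30 and a set limit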
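Compounds are pinned in duplicate onto adhered PC3M cells stably expressing GFP-tagged PTB and incubated 16 h at 37 C. Cells are then fixed, nuclei stained with Hoechst, and PNC-positive cells counted.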
Lamin A splicing: qHTS Assay for Modulators of Lamin A Splicing; HeLa LMNA splicing GFP/RFP minigene ratio, 48 h; Potency, µM (top dose mostly 46.1 µM), usual class: inhibitors; 0.01% of 200,000 active; active means well fitted inhibition curve with a large enough effect in the signal ratio, with a control signal flat, not every such curve was filed as active; inconclusive means small, poorly fitted or top-dose-only effect, or effect the other way, or a change in a side signal; the % refers to the signal ratio
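S3 HeLa cells stably expressing lamin A-EGFP splicing minigene plus DsRed2, 600 cells/well, 48 h compound exposure at 37C. Laser-scanning cytometry; analysed as GFP (500-530 nm)/RFP (575-640 nm) total intensity ratio; 0.5% DMSO vehicle.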
ALDH1A1 block: qHTS Assay for Inhibitors of Aldehyde Dehydrogenase 1 (ALDH1A1). Aldehyde dehydrogenase 1A1 (Homo sapiens), P00352. Purified ALDH1A1, NADH fluorescence, propionaldehyde substrate. Potency, µM (series often up to 75.3 µM), most hits filed as inhibitors. 7.3% of 220,000 active. AID 1030, 2008
Target sequence (P00352 whole entry, looked up): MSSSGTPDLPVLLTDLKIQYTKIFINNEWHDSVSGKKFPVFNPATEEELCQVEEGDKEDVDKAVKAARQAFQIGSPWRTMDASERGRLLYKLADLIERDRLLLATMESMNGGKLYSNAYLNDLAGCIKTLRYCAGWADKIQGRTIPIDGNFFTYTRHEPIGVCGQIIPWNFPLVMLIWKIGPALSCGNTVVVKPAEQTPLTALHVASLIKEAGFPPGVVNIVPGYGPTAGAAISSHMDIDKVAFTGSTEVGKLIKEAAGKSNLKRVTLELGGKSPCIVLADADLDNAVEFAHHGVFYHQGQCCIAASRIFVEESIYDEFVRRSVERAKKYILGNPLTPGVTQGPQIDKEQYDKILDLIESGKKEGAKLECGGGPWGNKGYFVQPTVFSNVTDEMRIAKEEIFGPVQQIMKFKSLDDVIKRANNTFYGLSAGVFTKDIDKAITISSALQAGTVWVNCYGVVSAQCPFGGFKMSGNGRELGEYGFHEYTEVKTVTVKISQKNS
Hits are given with their value; i = inactive; ? = inconclusive; nt = no result shown; [ ] = another dose, or the depositor's remark. Unless noted, the call rests on the fitted dose curve; in most records, active means well fitted inhibition curve with a large enough effect (not every such curve was filed as active); inconclusive means small, poorly fitted or top-dose-only effect, or another doubt; inactive means no such curve, though single readings can be large or run the other way.

SMILES | Luc counter | HPGD inh | PNC inhibitor | Lamin A splicing | ALDH1A1 block
C=CCN1C(=O)CN=C1Nc1cccc(C)c1 | nt | nt | i | i | i
CCOc1ccc(NC(=O)CN2C(=O)c3ccccc3Sc3ccc(C(=O)OC)cc32)cc1 | nt | nt | nt | i | nt
Cc1ccc(-c2nc3ccccc3[nH]2)cc1NC(=O)/C=C/c1ccco1 | i | i | i | i | 13µM
CN(c1ccc(OCC(=O)OCC(=O)Nc2c(F)c(F)c(F)c(F)c2F)cc1)S(=O)(=O)c1ccc(F)cc1 | i | i | -107 | i | i
CCCNS(=O)(=O)c1ccc(CCC(=O)Nc2ccc3c(c2)OCO3)cc1 | i | i | i | ? | ?
Cc1csc(SCC(=O)NCc2cccc(Cl)c2)n1 | i | nt | nt | i | ?
COc1cccc(CNC(=O)Cc2ccc(NC(=O)N3CCCCc4ccccc43)cc2)c1OC | nt | nt | nt | i | nt
COC(=O)C1=C(C(=O)OC)[C@@H]2N(Cc3ccccc3)c3ccccc3[C@@]23C[C@@H](C(=O)OC)N(S(=O)(=O)c2ccc(C)cc2)C3=N1 | i[7.66 µM] | i | nt | i[9.22 µM] | i[13.5 µM]
COc1cc(CN2CCC(C(=O)N3CCCC(C)C3)CC2)cc(OC)c1O (stereo not drawn) | i | i | i | i | ?
CC(=O)Nc1ccc(S(=O)(=O)Oc2ccc3c(c2)C(C)=CC(C)(C)N3)cc1 | i | i | -109 | ? | i
Cc1cccc(CN2CCc3c(OCC(=O)N4CCCc5ccccc54)cccc3C2=O)c1 | i | i | i | ? | 16µM
O=S(=O)(c1cccc2nsnc12)N1CCN(c2ccccc2F)CC1 | i | nt | nt | ? | 22µM
COc1ccc(C(=O)NC2CC(=O)N(c3ccc4c(c3)OCCO4)C2)cc1 (stereo not drawn) | nt | nt | nt | i | nt
CCCc1cc(C(=O)Cc2ccc(F)cc2)c(O)cc1O | i | i | i | ? | i
COc1ccc(C(=O)OCCNC(=O)c2c(Cl)nc3ccccn23)cc1 | i | 25.1µM | ? | i | i
CNC(=S)NCc1ccc2[nH]c3c(c2c1)CCCC3 | i | nt | nt | nt | 25µM
CC(Sc1nnnn1-c1ccccc1)C(=O)Nc1ccccc1-c1ccccc1 (stereo not drawn) | i | i | -134.0 | ? | ?
Cc1noc(C)c1COC(=O)c1ccc2c(c1)OCO2 | i | i | i | i | i
O=[N+]([O-])c1ccc(S(=O)(=O)N2CCSC2c2ccco2)cc1 (stereo not drawn) | nt | nt | nt | ? | 3.98µM
COc1ccc(C(=O)Nn2c(SCC(=O)N3CCC(C)CC3)nc3ccccc3c2=O)cc1 | 13µM | ? | i | i | ?
COC(=O)C1=C(C)N=C2SCCC(=O)N2C1c1ccc(OC(=O)c2ccco2)cc1 (stereo not drawn) | i | i | i | i | i
C[C@@](N)(/C=C\c1ccccc1)C(=O)O | i[7.66 µM] | i | nt | nt | i[13.5 µM]
Cc1ccc(CCCC(=O)O)cc1C | i[7.66 µM] | i | nt | nt | i[13.5 µM]
CCCCNC(=S)N(C)N=C1CCC(c2ccccc2)CC1 (stereo not drawn) | i | nt | nt | ? | 0.63µM
Cc1ccccc1N1C(=O)c2cc(S(N)(=O)=O)c(Cl)cc2N[C@H]1C | i | i | nt | ? | ?
SMILES | Luc counter | HPGD inh | PNC inhibitor | Lamin A splicing | ALDH1A1 block
O=c1n(-c2ccccc2)c(=O)n2n1CCCC2 | i | i | -120 | i | i
O=C(NCC1COc2ccccc2O1)c1ccc(Cl)cc1 (stereo not drawn) | i | i | i | i | i
CN(CC1COc2ccccc2O1)C(=O)c1ccc(N(C)C)cc1 (stereo not drawn) | i | nt | nt | i | 5.6µM
N=c1ccn(Cc2ccc(Cl)cc2)cc1 | i | i | ? | ? | 25µM
O=c1c(-c2ccc(F)cc2)nc2cncnc2n1Cc1ccc(F)cc1 | nt | nt | nt | i | i
CCOC(=O)c1c(NC(=S)Nc2ccccc2)sc2c1CC(C)(C)SC2 | i | ? | i | i | 2.5µM
O=C(NNC(=O)c1cc(OCC(F)(F)F)ccc1OCC(F)(F)F)c1cccc(C(F)(F)F)c1 | i | i | -84 | i | i
CN1/C(=C\C=C(/C#N)C(=O)Nc2ccccc2F)C(C)(C)c2ccccc21 | i | i | -83 | ? | i
O=C(O)c1cc(-c2ccc(/C=N/N3C(=O)C4C5C=CC(C6CC56)C4C3=O)o2)ccc1Cl (stereo not drawn) | i | nt | nt | nt | 13µM
Cc1c(Cl)c([N+](=O)[O-])nn1CCCC(=O)Nc1ccc(Cl)cc1Cl | i | i | ? | i | ?
N[C@](CC1c2ccccc2Oc2ccccc21)(C(=O)O)[C@@H]1C[C@@H]1C(=O)O | i | i | nt | nt | i
CCOC(=O)CSc1nc2c(sc(=S)n2-c2ccccc2)c(=O)[nH]1 | i | 20µM | ? | i | i
CN(C)C(=O)c1ccc(S(=O)(=O)NCc2ccccc2Cl)s1 | nt | nt | nt | i | nt
CCOc1cc(C=O)ccc1OCCSc1ccc(C)cc1 | i | 18µM | i | i | ?
Cc1cc(C)nc(-n2nc(C)cc2NC(=O)CNC2CCCCC2)n1 | i | i | i | i | ?
Cc1cc2c(c(=O)o1)C1(C(=O)N(C)c3ccccc31)C(C#N)=C(N)O2 (stereo not drawn) | i | i | i | i | i
O=C(Nc1ccc2c(c1)OCO2)c1ccc(Cl)s1 | ? | 15.8µM | i | i | ?
CCOC(=O)C1CCC(CN(Cc2ccc(Cl)cc2)S(=O)(=O)c2ccc(Br)cc2)CC1 (stereo not drawn) | nt | nt | nt | i | nt
Cc1ccc(C)c(NC(=O)COc2cccc3c2CCN(Cc2ccccc2)C3=O)c1 | i | i | i | ? | i
COCCNC(=O)COc1ccc(Br)cc1Cl | i | ? | i | i | i
CCOc1ccc(CCNC(=O)c2sc3nc4n(c(=O)c3c2C)CCCC4)cc1 | nt | nt | nt | i | nt
N#C/C(=C\c1ccc(-c2cccc(C(F)(F)F)c2)o1)C(=O)Nn1cnnc1 | i | 1.4µM | i | i | i
COc1ccc(OC)c(S(=O)(=O)NCc2cn3c(C)csc3n2)c1 | i | i | i | i | i
O=C1CC(N2CCN(c3ccccc3O)CC2)C(=O)N1Cc1ccccc1 (stereo not drawn) | i | nt | nt | nt | ?
Cc1ccc(C(=O)NCc2ccc(Cl)cc2)o1 | i | 14.1µM | i | i | i
SMILES | Luc counter | HPGD inh | PNC inhibitor | Lamin A splicing | ALDH1A1 block
Cc1ccc(C(=O)NCc2nnc(SCC(=O)Nc3sc4c(c3C#N)CCCC4)n2C)cc1 | i | i | i | i | 14µM
CC12C=C(/C=C/c3ccc(F)cc3)C(C)(C1)C(c1ccc(F)cc1)CC2=O (stereo not drawn) | nt | nt | nt | nt | i[13.5 µM]
O=C(NNC(=O)c1cccnc1SCc1cccc([N+](=O)[O-])c1)c1cccnc1 | i | i | ? | i | ?
CCCCOC(=O)c1ccc(O)cc1 | i | i | i | ? | i
O=C(Cc1cccs1)NC1CC(=O)N(c2ccc(F)cc2)C1 (stereo not drawn) | nt | nt | nt | i | nt
COc1cccc(CNc2cccc3cccnc23)c1O | i | 32µM | -94 | i | ?
O=C(CSc1nnc(-c2ccco2)o1)N1c2ccccc2CCc2ccccc21 | i | i | i | ? | i
CC1(C)CC(=O)C2=C(C1)NCN(Cc1ccccc1)C2 | i | i | i | i | i
CC(C)Cc1nc2oc3c(NCC4CCCO4)ncnc3c2c2c1CCC2 (stereo not drawn) | i | i | -100.0 | ? | ?
CC[C@](N)(CCC(=O)O)C(=O)O | i | i | nt | nt | i
